# Results published in article PMC7862700, “An all-to-all approach to the identification of sequence-specific readers for epigenetic DNA modifications on cytosine”.
# What was measured:
# Assay in all cases: DAPPL (digital affinity profiling via proximity ligation, sequencing); 10 mM Tris-HCl pH 7.5, 50 mM NaCl, 1 mM DTT, 4% glycerol, room temperature, 30 min; GST-TFs on glutathione beads, 16-mer random dsDNA library, 0.1% formaldehyde crosslink after washing; high values mean tight binding
# FLI1 = biological target: T1, FLI1 (Homo sapiens, UniProt Q01543 1-452); conditions: protein: recombinant; tags: N-terminal GST; dsDNA, one strand shown
# T1 sequence: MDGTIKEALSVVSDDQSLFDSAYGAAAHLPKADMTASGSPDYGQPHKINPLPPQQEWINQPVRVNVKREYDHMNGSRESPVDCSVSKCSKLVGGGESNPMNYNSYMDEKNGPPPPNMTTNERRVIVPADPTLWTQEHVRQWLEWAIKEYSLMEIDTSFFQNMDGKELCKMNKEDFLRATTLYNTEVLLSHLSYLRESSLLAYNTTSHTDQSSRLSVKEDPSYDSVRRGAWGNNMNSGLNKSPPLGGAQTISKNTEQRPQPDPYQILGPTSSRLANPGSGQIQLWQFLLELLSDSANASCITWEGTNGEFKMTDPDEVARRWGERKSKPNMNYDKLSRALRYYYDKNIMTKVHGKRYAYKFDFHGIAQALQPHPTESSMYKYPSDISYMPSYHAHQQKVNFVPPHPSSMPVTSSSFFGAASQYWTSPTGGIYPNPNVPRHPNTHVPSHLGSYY
# How it was run: (§1)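 Pools were built from human transcription factors expressed in yeast as GST fusions, captured on glutathione beads and DNA-barcoded, along with a tag-only sample. Incubation with 200 nmole of a 16-mer random double-stranded DNA library lasted 30 min at room temperature in Tris/NaCl/DTT/glycerol buffer, and was followed by washing, 0.1% formaldehyde crosslinking, proximity ligation, PCR amplification and Illumina NextSeq500 sequencing. Binding signal is the quotient of each hexamer's read frequency for a factor and its frequency for the tag-only sample.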
# ELK1 = biological target: T2, ELK1 (Homo sapiens, UniProt P19419 1-428); conditions: protein: recombinant; tags: N-terminal GST; dsDNA, one strand shown
# T2 sequence: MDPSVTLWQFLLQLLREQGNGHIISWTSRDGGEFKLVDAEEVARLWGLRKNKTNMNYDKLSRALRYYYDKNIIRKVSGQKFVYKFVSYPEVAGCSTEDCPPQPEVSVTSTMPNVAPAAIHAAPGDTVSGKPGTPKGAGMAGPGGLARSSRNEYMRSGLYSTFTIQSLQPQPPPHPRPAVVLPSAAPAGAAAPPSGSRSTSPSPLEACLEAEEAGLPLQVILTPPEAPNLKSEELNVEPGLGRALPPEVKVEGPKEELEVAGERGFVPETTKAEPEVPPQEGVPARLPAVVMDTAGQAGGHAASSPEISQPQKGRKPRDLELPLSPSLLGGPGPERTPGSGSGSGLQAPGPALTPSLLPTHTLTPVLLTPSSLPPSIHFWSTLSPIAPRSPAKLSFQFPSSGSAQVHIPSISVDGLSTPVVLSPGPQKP
# How it was run: as §1
# GABPA = biological target: T3, GABPA (Homo sapiens, UniProt Q06546 1-454); conditions: protein: recombinant; tags: N-terminal GST; dsDNA, one strand shown
# T3 sequence: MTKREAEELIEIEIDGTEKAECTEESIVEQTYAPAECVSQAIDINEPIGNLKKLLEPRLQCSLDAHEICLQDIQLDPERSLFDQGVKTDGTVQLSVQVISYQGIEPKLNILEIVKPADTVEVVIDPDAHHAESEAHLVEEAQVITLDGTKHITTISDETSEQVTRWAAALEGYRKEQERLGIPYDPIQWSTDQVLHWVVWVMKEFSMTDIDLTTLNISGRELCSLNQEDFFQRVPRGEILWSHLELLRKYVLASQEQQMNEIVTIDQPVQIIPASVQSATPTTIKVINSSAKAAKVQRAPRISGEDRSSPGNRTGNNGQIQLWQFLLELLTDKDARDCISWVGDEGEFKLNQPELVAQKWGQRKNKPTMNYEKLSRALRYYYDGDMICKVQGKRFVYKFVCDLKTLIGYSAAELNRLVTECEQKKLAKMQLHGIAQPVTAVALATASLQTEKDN
# How it was run: as §1
# ERG = biological target: T4, ERG (Homo sapiens, UniProt P11308 1-479); conditions: protein: recombinant; tags: N-terminal GST; dsDNA, one strand shown
# T4 sequence: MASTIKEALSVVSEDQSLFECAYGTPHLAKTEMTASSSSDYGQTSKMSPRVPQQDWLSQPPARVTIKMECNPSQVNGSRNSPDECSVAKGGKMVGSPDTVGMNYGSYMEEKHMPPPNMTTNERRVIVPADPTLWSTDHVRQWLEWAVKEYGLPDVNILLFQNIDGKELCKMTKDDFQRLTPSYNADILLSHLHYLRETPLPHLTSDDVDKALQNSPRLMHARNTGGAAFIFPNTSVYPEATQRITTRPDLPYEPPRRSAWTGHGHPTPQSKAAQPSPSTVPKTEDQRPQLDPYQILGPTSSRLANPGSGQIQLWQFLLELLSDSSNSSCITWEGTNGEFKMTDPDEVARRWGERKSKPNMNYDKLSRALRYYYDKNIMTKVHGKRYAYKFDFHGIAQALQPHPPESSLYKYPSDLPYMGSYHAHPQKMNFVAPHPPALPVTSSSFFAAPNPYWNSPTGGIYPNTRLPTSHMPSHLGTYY
# How it was run: as §1
# ELF1 = ELF1 (Homo sapiens, UniProt P32519 1-619); conditions: protein: recombinant; tags: N-terminal GST; dsDNA, one strand shown
# How it was run: as §1
# EHF = biological target: T5, EHF (Homo sapiens, UniProt Q9NZC4 1-300); conditions: protein: recombinant; tags: N-terminal GST; dsDNA, one strand shown
# T5 sequence: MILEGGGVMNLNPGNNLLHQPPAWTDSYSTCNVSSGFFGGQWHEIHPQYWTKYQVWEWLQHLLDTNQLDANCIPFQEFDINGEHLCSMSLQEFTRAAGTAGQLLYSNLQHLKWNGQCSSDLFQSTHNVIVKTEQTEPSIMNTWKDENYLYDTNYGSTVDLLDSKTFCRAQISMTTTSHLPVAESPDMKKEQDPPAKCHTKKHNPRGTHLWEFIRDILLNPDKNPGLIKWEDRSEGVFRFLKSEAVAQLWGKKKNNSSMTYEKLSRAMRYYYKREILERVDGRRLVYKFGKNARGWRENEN
# How it was run: as §1
# SPI1 = SPI1 (Homo sapiens, UniProt P17947 1-270); conditions: protein: recombinant; tags: N-terminal GST; dsDNA, one strand shown
# How it was run: as §1
# SPIB = SPIB (Homo sapiens, UniProt Q01892 1-262); conditions: protein: recombinant; tags: N-terminal GST; dsDNA, one strand shown
# How it was run: as §1
# ELK3 = biological target: T6, ELK3 (Homo sapiens, UniProt P41970 1-407); conditions: protein: recombinant; tags: N-terminal GST; dsDNA, one strand shown
# T6 sequence: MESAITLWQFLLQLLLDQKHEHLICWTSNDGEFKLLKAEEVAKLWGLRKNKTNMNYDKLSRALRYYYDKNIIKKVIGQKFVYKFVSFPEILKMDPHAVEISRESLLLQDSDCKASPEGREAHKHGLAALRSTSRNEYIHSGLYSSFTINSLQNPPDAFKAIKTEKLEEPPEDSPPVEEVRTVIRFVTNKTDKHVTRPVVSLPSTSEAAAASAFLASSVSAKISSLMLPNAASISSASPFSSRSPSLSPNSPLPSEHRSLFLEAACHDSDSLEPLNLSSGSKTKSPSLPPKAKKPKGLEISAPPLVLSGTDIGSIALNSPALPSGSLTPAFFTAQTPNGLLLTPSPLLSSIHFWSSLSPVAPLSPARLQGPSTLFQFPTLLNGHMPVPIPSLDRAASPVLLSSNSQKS
# How it was run: as §1
# FEV = biological target: T7, FEV (Homo sapiens, UniProt Q99581 1-238); conditions: protein: recombinant; tags: N-terminal GST; dsDNA, one strand shown
# T7 sequence: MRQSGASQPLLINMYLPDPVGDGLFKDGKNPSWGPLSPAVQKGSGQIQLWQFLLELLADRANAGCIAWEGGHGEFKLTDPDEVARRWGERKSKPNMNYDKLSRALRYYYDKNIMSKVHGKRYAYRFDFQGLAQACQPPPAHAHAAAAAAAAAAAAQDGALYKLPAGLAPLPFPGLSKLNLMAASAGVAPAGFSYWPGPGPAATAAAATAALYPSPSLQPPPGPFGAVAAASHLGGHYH
# How it was run: as §1
# ETV5 = ETV5 (Homo sapiens, UniProt P41161 1-510); conditions: protein: recombinant; tags: N-terminal GST; dsDNA, one strand shown
# How it was run: as §1
# HSF1 = HSF1 (Homo sapiens, UniProt Q00613 1-529); conditions: protein: recombinant; tags: N-terminal GST; chain copies: 3; dsDNA, one strand shown
# How it was run: as §1
# SPIC = biological target: T8, SPIC (Homo sapiens, UniProt Q8N5J4 1-248); conditions: protein: recombinant; tags: N-terminal GST; dsDNA, one strand shown
# T8 sequence: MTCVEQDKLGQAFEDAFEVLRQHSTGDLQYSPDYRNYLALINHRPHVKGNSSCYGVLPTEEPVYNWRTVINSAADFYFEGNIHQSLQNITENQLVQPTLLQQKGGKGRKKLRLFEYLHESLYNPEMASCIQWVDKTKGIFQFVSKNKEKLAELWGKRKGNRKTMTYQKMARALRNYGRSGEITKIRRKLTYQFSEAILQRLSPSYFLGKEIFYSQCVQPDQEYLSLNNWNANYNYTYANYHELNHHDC
# How it was run: as §1
# ELF4 = ELF4 (Homo sapiens, UniProt Q99607 1-663); conditions: protein: recombinant; tags: N-terminal GST; dsDNA, one strand shown
# How it was run: as §1
# ELK4 = biological target: T9, ELK4 (Homo sapiens, UniProt P28324-2 1-405); conditions: protein: recombinant; tags: N-terminal GST; dsDNA, one strand shown
# T9 sequence: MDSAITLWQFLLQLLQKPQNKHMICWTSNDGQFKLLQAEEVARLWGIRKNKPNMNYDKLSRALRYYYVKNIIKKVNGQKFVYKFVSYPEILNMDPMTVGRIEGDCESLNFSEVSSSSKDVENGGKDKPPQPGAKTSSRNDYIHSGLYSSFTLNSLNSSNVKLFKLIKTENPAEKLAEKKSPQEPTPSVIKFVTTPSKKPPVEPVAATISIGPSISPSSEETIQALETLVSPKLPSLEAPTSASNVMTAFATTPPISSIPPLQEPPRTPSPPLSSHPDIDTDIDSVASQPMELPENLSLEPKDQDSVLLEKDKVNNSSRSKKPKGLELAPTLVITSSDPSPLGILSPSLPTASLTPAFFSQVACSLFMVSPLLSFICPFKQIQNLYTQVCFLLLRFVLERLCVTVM
# How it was run: as §1
# ETV2 = biological target: T10, ETV2 (Homo sapiens, UniProt O00321 1-342); conditions: protein: recombinant; tags: N-terminal GST; dsDNA, one strand shown
# T10 sequence: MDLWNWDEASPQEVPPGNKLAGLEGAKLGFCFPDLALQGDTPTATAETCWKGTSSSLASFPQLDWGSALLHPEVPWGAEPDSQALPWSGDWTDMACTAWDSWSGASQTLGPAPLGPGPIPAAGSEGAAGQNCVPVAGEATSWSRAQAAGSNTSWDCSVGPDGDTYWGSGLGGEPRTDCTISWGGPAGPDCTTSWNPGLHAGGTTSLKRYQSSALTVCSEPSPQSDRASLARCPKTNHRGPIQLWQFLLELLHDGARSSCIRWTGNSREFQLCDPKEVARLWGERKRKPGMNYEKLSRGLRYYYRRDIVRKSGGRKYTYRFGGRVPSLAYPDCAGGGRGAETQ
# How it was run: as §1
# ELF3 = biological target: T11, ELF3 (Homo sapiens, UniProt P78545 1-371); conditions: protein: recombinant; tags: N-terminal GST; dsDNA, one strand shown
# T11 sequence: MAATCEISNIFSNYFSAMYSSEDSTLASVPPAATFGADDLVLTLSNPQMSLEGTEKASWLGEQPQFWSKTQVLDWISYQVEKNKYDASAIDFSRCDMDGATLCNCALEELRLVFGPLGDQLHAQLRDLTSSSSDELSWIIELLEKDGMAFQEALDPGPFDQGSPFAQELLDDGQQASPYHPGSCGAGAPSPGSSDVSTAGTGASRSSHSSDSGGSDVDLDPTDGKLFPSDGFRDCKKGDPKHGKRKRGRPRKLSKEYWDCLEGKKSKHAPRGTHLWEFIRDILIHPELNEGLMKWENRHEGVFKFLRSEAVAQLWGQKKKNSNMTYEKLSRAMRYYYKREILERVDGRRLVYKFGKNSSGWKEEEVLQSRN
# How it was run: as §1
# CRX = CRX (Homo sapiens, UniProt O43186 1-299); conditions: protein: recombinant; tags: N-terminal GST; dsDNA, one strand shown
# How it was run: as §1
# ETV1 = ETV1 (Homo sapiens, UniProt P50549 1-477); conditions: protein: recombinant; tags: N-terminal GST; dsDNA, one strand shown
# How it was run: as §1
# Sequence of ETV1 (P50549 whole entry): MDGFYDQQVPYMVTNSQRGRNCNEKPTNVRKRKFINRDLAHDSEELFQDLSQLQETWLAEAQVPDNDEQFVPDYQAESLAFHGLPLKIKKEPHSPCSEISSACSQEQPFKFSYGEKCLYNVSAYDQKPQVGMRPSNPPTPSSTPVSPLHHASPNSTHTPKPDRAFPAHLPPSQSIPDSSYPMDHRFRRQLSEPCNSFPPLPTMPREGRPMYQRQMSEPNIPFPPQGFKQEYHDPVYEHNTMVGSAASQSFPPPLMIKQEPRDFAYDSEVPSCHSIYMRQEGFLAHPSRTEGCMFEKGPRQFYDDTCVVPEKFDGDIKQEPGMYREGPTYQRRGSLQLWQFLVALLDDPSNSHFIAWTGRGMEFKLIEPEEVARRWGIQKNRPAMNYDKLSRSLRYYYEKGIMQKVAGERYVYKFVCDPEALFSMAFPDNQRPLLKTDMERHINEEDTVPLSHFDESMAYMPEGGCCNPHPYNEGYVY
# Sequence of ETV5 (P41161 whole entry): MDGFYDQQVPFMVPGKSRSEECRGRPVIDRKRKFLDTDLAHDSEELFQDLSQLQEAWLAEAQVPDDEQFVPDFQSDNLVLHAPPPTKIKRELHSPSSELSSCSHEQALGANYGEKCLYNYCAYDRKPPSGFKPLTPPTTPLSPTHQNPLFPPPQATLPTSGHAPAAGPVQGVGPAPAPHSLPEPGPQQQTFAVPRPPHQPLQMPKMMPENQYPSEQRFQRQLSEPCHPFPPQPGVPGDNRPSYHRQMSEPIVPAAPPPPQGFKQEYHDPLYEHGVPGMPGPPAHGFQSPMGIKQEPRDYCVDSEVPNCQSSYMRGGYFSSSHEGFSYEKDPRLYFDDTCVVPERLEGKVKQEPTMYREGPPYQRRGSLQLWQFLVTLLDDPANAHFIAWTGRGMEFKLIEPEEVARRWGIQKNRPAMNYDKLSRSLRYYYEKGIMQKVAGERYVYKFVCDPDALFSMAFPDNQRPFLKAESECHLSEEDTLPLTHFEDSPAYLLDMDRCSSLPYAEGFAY
# Sequence of CRX (O43186 whole entry): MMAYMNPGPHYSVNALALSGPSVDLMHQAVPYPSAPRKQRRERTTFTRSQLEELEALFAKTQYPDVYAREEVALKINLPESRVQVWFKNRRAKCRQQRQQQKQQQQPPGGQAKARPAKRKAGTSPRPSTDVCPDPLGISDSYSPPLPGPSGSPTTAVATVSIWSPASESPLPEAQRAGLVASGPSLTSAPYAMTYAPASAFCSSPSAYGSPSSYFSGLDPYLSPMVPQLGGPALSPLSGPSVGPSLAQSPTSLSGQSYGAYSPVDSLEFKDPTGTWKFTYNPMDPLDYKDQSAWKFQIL
# Sequence of ELF1 (P32519 whole entry): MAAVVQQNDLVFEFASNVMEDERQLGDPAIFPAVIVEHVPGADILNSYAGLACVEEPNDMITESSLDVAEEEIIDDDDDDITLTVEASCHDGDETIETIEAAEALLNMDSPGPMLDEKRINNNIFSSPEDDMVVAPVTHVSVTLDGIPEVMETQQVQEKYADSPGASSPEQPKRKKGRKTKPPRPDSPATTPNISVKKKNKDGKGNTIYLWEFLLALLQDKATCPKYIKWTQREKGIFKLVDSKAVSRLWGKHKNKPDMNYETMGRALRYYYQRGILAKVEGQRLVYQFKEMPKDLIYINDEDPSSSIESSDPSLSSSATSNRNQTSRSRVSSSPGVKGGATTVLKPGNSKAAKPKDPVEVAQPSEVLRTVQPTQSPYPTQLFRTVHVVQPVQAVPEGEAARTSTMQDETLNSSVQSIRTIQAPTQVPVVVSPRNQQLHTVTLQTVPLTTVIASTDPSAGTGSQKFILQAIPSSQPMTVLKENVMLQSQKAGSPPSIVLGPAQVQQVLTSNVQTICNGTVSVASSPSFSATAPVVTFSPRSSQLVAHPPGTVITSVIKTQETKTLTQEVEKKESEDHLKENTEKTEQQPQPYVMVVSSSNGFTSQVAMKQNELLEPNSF
# Sequence of ELF4 (Q99607 whole entry): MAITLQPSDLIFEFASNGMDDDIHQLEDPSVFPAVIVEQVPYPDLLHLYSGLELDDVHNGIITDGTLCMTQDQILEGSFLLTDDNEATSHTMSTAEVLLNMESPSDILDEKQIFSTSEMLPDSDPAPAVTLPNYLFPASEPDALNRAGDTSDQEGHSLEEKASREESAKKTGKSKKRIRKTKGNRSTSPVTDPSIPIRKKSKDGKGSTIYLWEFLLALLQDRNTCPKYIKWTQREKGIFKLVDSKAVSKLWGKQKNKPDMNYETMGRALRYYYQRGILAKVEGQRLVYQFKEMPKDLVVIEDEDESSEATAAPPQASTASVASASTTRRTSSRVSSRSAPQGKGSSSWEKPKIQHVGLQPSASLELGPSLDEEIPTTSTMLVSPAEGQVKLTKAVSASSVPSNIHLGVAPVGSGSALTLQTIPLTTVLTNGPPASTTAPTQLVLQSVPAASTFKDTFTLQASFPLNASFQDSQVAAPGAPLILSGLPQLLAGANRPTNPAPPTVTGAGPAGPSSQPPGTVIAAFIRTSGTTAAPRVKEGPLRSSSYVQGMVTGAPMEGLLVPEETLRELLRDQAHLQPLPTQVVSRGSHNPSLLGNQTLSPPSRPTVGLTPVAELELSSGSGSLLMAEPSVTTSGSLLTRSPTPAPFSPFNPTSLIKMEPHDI
# Sequence of HSF1 (Q00613 whole entry): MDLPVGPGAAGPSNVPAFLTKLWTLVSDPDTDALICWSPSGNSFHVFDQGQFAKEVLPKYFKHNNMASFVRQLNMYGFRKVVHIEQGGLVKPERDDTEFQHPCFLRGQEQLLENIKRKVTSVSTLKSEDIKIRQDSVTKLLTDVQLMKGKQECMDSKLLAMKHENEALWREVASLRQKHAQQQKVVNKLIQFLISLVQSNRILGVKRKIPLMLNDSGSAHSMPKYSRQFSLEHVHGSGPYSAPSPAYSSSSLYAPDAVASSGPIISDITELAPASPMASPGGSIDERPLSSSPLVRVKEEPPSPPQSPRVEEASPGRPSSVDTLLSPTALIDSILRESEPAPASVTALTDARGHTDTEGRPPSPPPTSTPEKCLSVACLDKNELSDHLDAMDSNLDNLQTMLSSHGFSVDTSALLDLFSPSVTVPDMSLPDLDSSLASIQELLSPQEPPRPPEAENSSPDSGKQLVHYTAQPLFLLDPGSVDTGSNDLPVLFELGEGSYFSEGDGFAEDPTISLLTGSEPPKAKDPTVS
# Sequence of SPIB (Q01892 whole entry): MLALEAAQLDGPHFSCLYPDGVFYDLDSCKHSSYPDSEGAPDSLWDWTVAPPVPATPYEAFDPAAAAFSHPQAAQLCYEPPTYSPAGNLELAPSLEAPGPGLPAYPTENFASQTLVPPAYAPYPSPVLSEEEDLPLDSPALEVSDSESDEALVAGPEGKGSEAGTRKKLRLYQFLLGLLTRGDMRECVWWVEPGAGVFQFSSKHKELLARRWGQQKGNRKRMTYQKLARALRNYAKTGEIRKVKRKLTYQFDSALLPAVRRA
sequence,measurement,setting,value
TGACAA,binding signal,FLI1,"1.18 fold enrichment (6-mer frequency, TF over GST control)"
same,binding signal,ELK1,"1.19 fold enrichment (6-mer frequency, TF over GST control)"
same,binding signal,GABPA,"1.32 fold enrichment (6-mer frequency, TF over GST control)"
same,binding signal,ERG,"1.28 fold enrichment (6-mer frequency, TF over GST control)"
same,binding signal,ELF1,"1.38 fold enrichment (6-mer frequency, TF over GST control)"
same,binding signal,EHF,"1.21 fold enrichment (6-mer frequency, TF over GST control)"
same,binding signal,SPI1,"1.25 fold enrichment (6-mer frequency, TF over GST control)"
same,binding signal,SPIB,"1.14 fold enrichment (6-mer frequency, TF over GST control)"
same,binding signal,ELK3,"1.12 fold enrichment (6-mer frequency, TF over GST control)"
same,binding signal,FEV,"1.22 fold enrichment (6-mer frequency, TF over GST control)"
same,binding signal,ETV5,"1.22 fold enrichment (6-mer frequency, TF over GST control)"
same,binding signal,HSF1,"1.06 fold enrichment (6-mer frequency, TF over GST control)"
same,binding signal,SPIC,"1.11 fold enrichment (6-mer frequency, TF over GST control)"
same,binding signal,ELF4,"1.26 fold enrichment (6-mer frequency, TF over GST control)"
same,binding signal,ELK4,"1.2 fold enrichment (6-mer frequency, TF over GST control)"
same,binding signal,ETV2,"1.14 fold enrichment (6-mer frequency, TF over GST control)"
same,binding signal,ELF3,"1.3 fold enrichment (6-mer frequency, TF over GST control)"
same,binding signal,CRX,"1.05 fold enrichment (6-mer frequency, TF over GST control)"
same,binding signal,ETV1,"1.25 fold enrichment (6-mer frequency, TF over GST control)"
